# Test results: PubChem BioAssay AID463173 (ICCB-Longwood Screening Facility, Harvard Medical School, 2010)
# The campaign covered roughly 52,000 compounds. About 4,300 (8.3%) were called active. This is one part of a sample in which actives are shown more often than they occur. A number with no mark means an inactive call. No stated cut-off is given here; in the data, active means survival mostly below about 52% (no sharp cut-off); inactive means mostly above about 56%.
# System: DeltatarO mutant
# Experiment: S. aureus survival, RN4220 and DeltatarO strains – OD600, teichoic acid synthesis inhibitors, primary screen (AID 463173)
# Conditions: S. aureus RN4220 wild type/DeltatarO growth, OD600, 18 h, active compounds read low, screened at 18.75 µg/mL (by protocol)
row,Compound,survival
1,CN(C(=O)CSc1nc(-c2ccco2)cc(C(F)(F)F)n1)c1ccccc1,92%
2,CCOC(=O)c1c(NC(=O)/C=C/c2ccc(OCC)cc2)sc2c1CCC2,145%
3,Cc1[nH]c2ccccc2c1C1(O)C(=O)N(Cc2ccc(Cl)cc2)c2ccccc21 (stereo not drawn),29% (active)
4,CC(OC(=O)CN1C(=O)COc2ccccc21)C(=O)NCc1cccs1 (stereo not drawn),100%
5,O=C(NCc1cccc(Br)c1)C1CCN(C(=O)c2sccc2-n2cccc2)CC1,66%
6,COCCNC(=O)c1nn(-c2ccc(Cl)cc2)nc1CO,91%
7,Nc1nnc(CC(=O)N2CCCC2)s1,99%
8,Cc1ccc(CN2CCCN(CC(=O)Nc3ccc(C)cc3C)S2(=O)=O)cc1,89%
9,Cc1ccc(NC(=O)/C(C#N)=C/c2ccccc2Cl)cc1C,34% (active)
10,Cn1ncc(C(=O)N2CCN(c3ccccc3F)CC2)c1C1CCN(C(=O)OC(C)(C)C)CC1,71%
11,COc1cccc(NC(=O)CSc2nc3c([nH]c4ccccc43)c(=O)n2-c2ccccc2)c1,76%
12,CN1CCN(C(CNC(=O)C(=O)Nc2cccc(Cl)c2)c2ccc3c(c2)OCO3)CC1 (stereo not drawn),86%
13,CCOC(=O)c1noc2ncn(CC(=O)Nc3cc(Cl)ccc3OC)c(=O)c12,92%
14,Cc1ccc(-c2nc3nc(C)cc(N4CCN(c5cc(Cl)ccc5C)CC4)n3n2)cc1,86%
15,Cc1ccccc1-c1nnc(CN2CCN(c3cccc(C)c3C)CC2)o1,61%
16,O=C(CNC(=O)c1ccc(Cl)cc1)OCc1cc(=O)n2ccsc2n1,72%
17,Cc1nn(-c2ccc(N3CCCC3)nn2)c(C)c1CCC(=O)Nc1ccc(F)c(Cl)c1,68%
18,CC(Oc1ccc(F)cc1)C(=O)Nc1cc(-c2ccc(F)c(F)c2)no1 (stereo not drawn),59%
19,COc1ccc(-c2noc(N3CCN(c4ccc(Cl)cc4)CC3)n2)cc1OC,80%
20,Cc1cc(C)cc(OC(C)C(=O)Nc2nonc2-c2ccc(Br)cc2)c1 (stereo not drawn),14% (active)
21,COc1ccc(-c2noc(CN(C(=O)COc3cc(C)c(Br)c(C)c3)C(C)C)n2)cc1,31% (active)
22,COc1ccc(OC)c(CNC(=O)c2c(C)oc3ncn(CC(C)C)c(=O)c23)c1,89%
23,Oc1cccc(Nc2cc(-c3ccccc3)ncn2)c1,63%
24,COc1cc(NC(=O)c2nn(C)c3c2CS(=O)(=O)c2ccccc2-3)cc(OC)c1,68%
25,O=C(COc1ccccc1Cl)Nc1cc(-c2ccccc2F)nn1-c1ccccc1,91%
26,Cc1ccc(NC(=O)/C(C#N)=C/c2ccc(C(C)C)cc2)cc1C,81%
27,COc1ccc(-n2c(=O)c3c4c(sc3n(Cc3ccccc3C)c2=O)CCCC4)c(OC)c1,64%
28,COc1ccc(OC)c(NC(=O)c2cc(S(=O)(=O)NCCc3ccc(Cl)cc3)ccc2F)c1,70%
